Experimental data from paper PMC4336329 (PLoS ONE, 2015).
The campaign covered roughly 310,000 compounds. About 14,000 (4.5%) showed an effect of 50% or more. Effects have a minus sign here. Shown is part of a subset that was picked to be rich in strong results.

molecular target: human ether-à-go-go-related gene (hERG) potassium channel (human, UniProt Q12809); test: primary screen, population patch clamp on CHO cells stably expressing hERG; higher = less effect of the substance
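Also: peak tail current of the secondary pulse compared with the same well before compound.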

Sequence of human ether-à-go-go-related gene (hERG) potassium channel (Q12809 whole entry, looked up): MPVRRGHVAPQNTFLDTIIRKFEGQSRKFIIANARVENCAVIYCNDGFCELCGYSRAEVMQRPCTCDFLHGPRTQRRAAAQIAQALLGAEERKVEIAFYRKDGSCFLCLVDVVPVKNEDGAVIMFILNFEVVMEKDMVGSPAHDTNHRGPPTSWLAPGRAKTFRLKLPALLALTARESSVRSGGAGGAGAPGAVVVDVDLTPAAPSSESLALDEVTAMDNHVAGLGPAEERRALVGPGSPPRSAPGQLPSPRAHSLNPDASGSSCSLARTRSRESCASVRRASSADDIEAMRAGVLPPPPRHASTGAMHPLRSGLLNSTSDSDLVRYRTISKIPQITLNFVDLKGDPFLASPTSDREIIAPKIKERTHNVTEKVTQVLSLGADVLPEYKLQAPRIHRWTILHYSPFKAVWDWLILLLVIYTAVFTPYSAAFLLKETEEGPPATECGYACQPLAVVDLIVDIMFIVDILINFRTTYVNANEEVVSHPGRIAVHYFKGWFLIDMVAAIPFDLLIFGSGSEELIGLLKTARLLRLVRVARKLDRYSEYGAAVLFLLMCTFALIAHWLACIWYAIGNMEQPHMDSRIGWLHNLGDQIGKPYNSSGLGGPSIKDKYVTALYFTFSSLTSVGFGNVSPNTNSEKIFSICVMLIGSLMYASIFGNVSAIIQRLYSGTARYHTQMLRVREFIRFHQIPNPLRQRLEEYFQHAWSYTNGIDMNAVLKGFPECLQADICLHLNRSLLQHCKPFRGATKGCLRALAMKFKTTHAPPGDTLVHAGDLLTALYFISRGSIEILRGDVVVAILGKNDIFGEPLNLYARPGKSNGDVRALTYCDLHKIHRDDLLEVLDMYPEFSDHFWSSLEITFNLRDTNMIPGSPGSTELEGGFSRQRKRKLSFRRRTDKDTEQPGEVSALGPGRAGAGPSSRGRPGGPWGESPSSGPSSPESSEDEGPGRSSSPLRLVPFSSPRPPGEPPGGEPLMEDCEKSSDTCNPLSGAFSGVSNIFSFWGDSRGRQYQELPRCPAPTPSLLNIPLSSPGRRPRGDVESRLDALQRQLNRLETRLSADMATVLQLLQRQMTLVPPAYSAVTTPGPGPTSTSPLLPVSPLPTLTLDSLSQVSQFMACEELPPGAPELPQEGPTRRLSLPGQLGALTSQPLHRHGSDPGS

Compound | hERG current change (%, negative = inhibition) at 10uM [%]
Cc1cccc(-n2c(SCC(N)=O)nnc2-c2ccco2)c1 | -1.07
O=C(CCc1ccccc1)Nc1ccccc1 | -2.56
CC(=O)N(Cc1cc2c(C)cc(C)cc2[nH]c1=O)C1CCCCC1 | 8.13
O=C(COC(=O)c1cc([N+](=O)[O-])ccc1N1CCOCC1)Nc1cc(F)ccc1F | -49.8
COc1ccc(OC)c(/C=N/NC(=O)Cc2nc3ccccc3[nH]2)c1 | 5.63
COc1ccc(S(=O)(=O)NCC2CCCN(Cc3ccc(O)cc3)C2)cc1 (centres unmarked) | -59.2
Cc1cccc(NC(=S)NCCC(c2ccccc2)c2ccccc2)c1 | 12
CCCCCn1c(=O)c(C(=O)Nc2cccc(C)c2)c(O)c2ccccc21 | 20.7
COc1ccc(-c2nnc(N3CCOCC3)c3ccccc23)cc1 | -2.78
Cc1ccccc1OCC(=O)NNC(=O)CN1C(=O)c2ccccc2C1=O | -9.07
COc1ccc(S(=O)(=O)N2CCN(C/C=C/c3ccccc3)CC2)cc1F | -30.1
CCCNC(=O)COC(=O)c1cccnc1Nc1ccccc1F | -9.21
CC1=C(C)CC(C(=O)Nc2cccc(Cl)c2)C(C(=O)O)C1 (centres unmarked) | 9.8
Cc1ccc(NC(=O)CN(C)C(=O)C(C)OC(=O)CNC(=O)c2ccc(Cl)c([N+](=O)[O-])c2)cc1 (centres unmarked) | -43
O=C(OCC(=O)c1ccccc1Cl)c1cnccn1 | -0.611
Fc1ccccc1CSc1nnc2ccc(-c3ccncc3)nn12 | -43.1
Cc1cccc(N(Cc2cc3ccccc3[nH]c2=O)C(=O)c2ccco2)c1C | 4.51
Nc1nc(CN2CCN(c3ccccc3)CC2)nc(N2CCCc3ccccc32)n1 | -39.6
CCOc1cc(CN2CCN(c3ccc(C(C)=O)cc3)CC2)ccc1OC | -23.5
CC1CCN(Cc2nc(-c3ccc(Cl)cc3)no2)CC1 | 8.57
O=C(CN1CCOc2ccccc21)N1CCC(Cc2ccccc2)CC1 | -26.3

Compound | hERG current change (%, negative = inhibition) at 10uM [%]
Cc1ccc(C)c(Cn2nnc3c(=O)[nH]c(C4CCCN(C(=O)C5CCCCC5)C4)nc32)c1 (centres unmarked) | -51.5
COc1ccc(CN(C)CC(=O)Nc2ccccc2C(=O)NC2CC2)cc1OC | -21.7
CCN(CC)c1ccc(N=Cc2c(O)n(-c3ccc(Cl)cc3)c(=O)[nH]c2=O)cc1 | 14.5
COc1ccc(C(C)(C)C)cc1NC(=S)NCCN1CCOCC1 | 1.38
Cl.Oc1ccc(CCNc2c3ccccc3nc3ccccc23)cc1O | -68.2
COc1ccc(S(=O)(=O)NCC2CCCN(Cc3ccccc3C)C2)cc1 (centres unmarked) | -12.3
CN(c1ccc(C(=O)NCCSCc2c(F)cccc2Cl)cc1)S(C)(=O)=O | 1.6
CC(C)n1c(CN2CCN(Cc3ccccc3)CC2)nc2ccccc21 | -14.4
CCCN(CCC)CCCNC(=O)c1ccc2c(Cl)c3c(nc2c1)CCC3 | -29.1
COc1ccc(NC(=O)C2CCCN(c3nccc(C)n3)C2)cc1 (centres unmarked) | -3.13
COc1ccc(CC(=O)N2N=C(C)CC2(O)C(F)(F)F)cc1 (centres unmarked) | 2.87
O=C(c1ccccc1S(=O)(=O)NCc1ccccc1)N1CCCC1 | -4.43
CC(C)(C)NC(=O)CSc1ncccc1-c1nc2ccccc2[nH]1 | -4.73
COc1ccc(-c2cc(=Nc3c(C)n(C)n(-c4ccccc4)c3=O)c3ccccc3o2)cc1 | -68.1
O=C(COC(=O)CCC(=O)c1cccs1)NC1CCCCC1 | 1.55
CNC(=O)/C(=C\c1ccc2c(c1)OCO2)NC(=O)c1ccc(Br)cc1 | -56.5
CCC(Sc1nc(C)cc(=O)[nH]1)C(=O)Nc1sc2c(c1C#N)CCCC2 (centres unmarked) | -19.1
C=CCNC(=O)C1CCN(c2cc(C)nc(-c3ccccc3)n2)CC1 | -58.2
CCOc1ccc(-c2nnc(SCC(=O)N3CCOCC3)o2)cc1 | 2.8
CN(C(=O)c1cc(COc2ccc(F)c(F)c2)on1)C1CCOC1 (centres unmarked) | -13.1
COc1cccc2c1OCC(CN1CCN(Cc3ccccc3)C(CCO)C1)=C2 (centres unmarked) | -47.6

Compound | hERG current change (%, negative = inhibition) at 10uM [%]
Cn1c(N)c(C(=O)COC(=O)CCOc2ccc(C(C)(C)C)cc2)c(=O)n(C)c1=O | -60.6
C=CCn1c(SCC(=O)N(CC)C2CCS(=O)(=O)C2)nnc1-c1ccccc1 (centres unmarked) | -2.7
CCN(C(=O)COC(=O)c1cc(S(=O)(=O)N2CCOCC2)c(Cl)cc1Cl)C1CCS(=O)(=O)C1 (centres unmarked) | 9.86
Cc1cc(NC(=O)CSc2[nH]c(=O)cc(C(F)(F)F)c2C#N)no1 | -2.45
Cc1c(NC(=O)CSc2n[nH]c(=O)n2-c2ccccc2)c(=O)n(-c2ccccc2)n1C | 16.9
CCOC(=O)c1c(NC(C)=O)sc2c(OC)c(Br)ccc12 | 2.16
O=C(c1cccc(C(=O)N2CCN(c3ccc(F)cc3)CC2)c1)N1CCN(c2ccc(F)cc2)CC1 | -72.5
CC1(c2ccccc2Cl)NC(=O)N(CC(=O)Nc2ccc(N3CCCCC3)cc2)C1=O (centres unmarked) | -21.9
COc1ccc(N(CC(=O)Nc2cccc(C(C)=O)c2)S(C)(=O)=O)cc1OC | -10.5
CCOc1ccc(NC(=O)CN(C)C(=O)c2cc([N+](=O)[O-])ccc2N2CCCCC2)cc1OCC | -43.9
COC(=O)c1oc2ccc(Br)cc2c1NC(=O)CCN1CCOCC1 | -17.7
O=C(CCN1C(=O)c2cccc3cccc(c23)C1=O)NCc1cccnc1 | -16.7
CCNC(=O)N1CCCC(C(=O)c2ccc(OC)c(OC)c2)C1 (centres unmarked) | 20.8
COc1ccc(C2c3ccc4ccccc4c3Oc3ncn(CCO)c(=N)c32)cc1OC (centres unmarked) | -45.7
O=S(=O)(Nc1cc(F)ccc1F)c1cccc2nonc12 | -83.6
Cc1ccc(C)c(S(=O)(=O)N2CCCC2CNC(=O)C(=O)NCCc2ccco2)c1 (centres unmarked) | -21.2
O=C(NCCCN1CCOCC1)C1CC(=O)N(c2ccccc2)C1 (centres unmarked) | 12.1
CCc1nc(SCc2ccccc2C#N)n[nH]1 | 13.4
O=[N+]([O-])c1ccc(CN2CCC(Cc3ccccc3)CC2)cc1 | -55.1
CCCCN(C)C(=S)Nc1ccc2nc(N3CCN(CC)CC3)cc(C)c2c1 | -78.9
